The nature of experiment [1]: CCTE_Shafer_MEA_acute_network_burst_percentage: CCTE's Neural Acute Assay for Percentage of Network Bursts, Shafer Lab (AID 2284022).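 Also: curves fitted for loss so actives lower network burst percentage.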 The method, boiled down: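 Rat cortical cultures, DIV 13/15; 20 min equilibration, 40 min baseline, compound 0.03-40 uM, 40 min recording, 37 C. Spikes: 300-5000 Hz band-pass, threshold 8x rms noise. Readout: % change in network-burst spike fraction; loss direction vs DMSO.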

The nature of experiment [2]: CCTE_Shafer_MEA_acute_cross_correlation_area: CCTE's Neural Acute Assay for Area of Cross Correlation, Shafer Lab (AID 2284024).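 Also: area under pooled inter-electrode spike cross-correlation near zero lag as percent change from own baseline; curves fitted for loss of cross-correlation area so actives lower synchrony.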 The method in brief:
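Rat cortical cultures, DIV 13/15, MEA; spikes detected at 8x rms noise (300-5000 Hz band-pass). Compound 0.03-40 uM, ≥3 wells each. Readout: % change in pooled inter-electrode cross-correlation area vs own baseline; DMSO negative control.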

Experiment [3] can be described thus: CCTE_Shafer_MEA_acute_cross_correlation_HWHM: CCTE's Neural Acute Assay for Cross Correlation at Half Width at Half Maximum, Shafer Lab (AID 2284026).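 Also: percent change per well from pre-dose baseline in spike cross-correlogram half width; hits are a decrease in cross-correlogram half width relative to DMSO.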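 As to Outcome: spontaneous network firing of rat primary cortical neurons on multiwell microelectrode arrays.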 The method in brief:
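Read-out: half width at half maximum of action-potential cross-correlogram, percent change versus pre-treatment baseline, fitted in loss direction against DMSO. Rat cortical cultures, DIV 13 or 15, dosed 0.03-40 uM, 40-min recordings at 37 C.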

Experiment [4] can be described thus: CCTE_Shafer_MEA_acute_synchrony_index: CCTE's Neural Acute Assay for Synchrony, Shafer Lab (AID 2284027).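 Also: network synchrony index of spontaneous spiking in primary rat cortical neurons on MEAs; fitted for loss of signal so actives lower synchrony relative to DMSO.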 The method, boiled down:
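Primary rat cortical neurons on 48-well MEAs, dosed at 0.03–40 uM on DIV 13 or 15. Spikes are recorded for 40 min at 37C before and after exposure, and synchrony index (0–1) is expressed as percent change from baseline per well.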

Experiment [5] is described as follows: CCTE_Shafer_MEA_dev_firing_rate_mean: CCTE's Neural Network Formation Assay for Mean Firing Rate, Shafer Lab (AID 2284031).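 As to AC50: curve fitted for loss of firing so AC50 reflects decreased mean firing rate.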 The method, boiled down: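 Primary rat cortical neurons on 48-well MEA plates, exposed from plating day 0 with dosing renewed on DIV 5 and 9. Mean well firing rate over active electrodes, recorded days 5, 7, 9, 12, summarised as trapezoidal AUC.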

Experiment [6] in a line: CCTE_Shafer_MEA_dev_per_burst_spike_percent: CCTE's Neural Network Formation Assay for Percent of Spikes in a Burst, Shafer Lab (AID 2284032).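 As to AC50: fitted as a decrease in burst spike percentage below DMSO baseline.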 The method in brief: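 Rat primary cortical neurons on 16-electrode MEA wells, dosed from plating day 0 for 12 days with renewal on DIV 5 and 9; spikes-in-bursts percentage averaged over bursting electrodes, collapsed as AUC across days 5, 7, 9, 12; loss direction versus DMSO.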

A short description of experiment [7]: CCTE_Shafer_MEA_dev_active_electrodes_number: CCTE's Neural Network Formation Assay for Number of Active Electrodes, Shafer Lab (AID 2284040; active = hit-call score of the fitted dose curve at least 0.9, where 1 is the maximum;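 as to AC50: potency for loss of active electrodes versus DMSO so lower counts are hits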). The method in brief: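 Primary rat cortical neurons on 16-electrode MEA wells, exposed from day 0 through day 12 with compound renewed at DIV 5 and 9 feeds. Active electrodes (mean firing ≥5 spikes/min) counted at DIV 5, 7, 9, 12; trapezoidal AUC across days, loss-of-signal versus DMSO.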

Experiment [8] deals with Estrogen receptor (Homo sapiens) (UniProt P03372). Briefly: CCTE_Deisenroth_AIME_384WELL_LUC_Active: CCTE's 384-well Estrogen Receptor Transactivation Assay with AIME metabolic competence (ERTA luciferase; metabolism positive), Deisenroth Lab (AID 2284030; active = hit-call score of the fitted dose curve at least 0.9, where 1 is the maximum). The method in brief: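 Readout: bioluminescent luciferase induction in VM7Luc4E2 cells 24 hour after receiving medium from a 2 h rat hepatic S9 (induced, alginate microsphere) metabolism step. Concentrations 0.002 - 200 uM; activity scaled to 17beta-estradiol positive control.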

Experiment [9] is described as follows: CCTE_Deisenroth_AIME_384WELL_CTox_Active: Cytotoxicity Assessment (CTOX) in CCTE's 384-well Estrogen Receptor Transactivation Assay with AIME metabolic competence (metabolism positive), Deisenroth Lab (AID 2284037; active = hit-call score of the fitted dose curve at least 0.9, where 1 is the maximum;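 also: chemicals first conditioned 2 h by alginate-bound induced rat liver S9 before cells; activity means signal loss indicating cell death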). The method, boiled down: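 Chemicals pre-incubated 2 hours with alginate-immobilised phenobarbital/beta-naphthoflavone-induced male Sprague Dawley rat liver S9, then conditioned medium applied 24 hour to VM7Luc4E2 cells. Viability by fluorogenic protease substrate; 10-point series 0.002 - 200 uM.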

Experiment [10] in a line: CCTE_Deisenroth_AIME_384WELL_CTox_Inactive: Cytotoxicity Assessment (CTOX) in CCTE's 384-well Estrogen Receptor Transactivation Assay without AIME metabolic competence (metabolism negative), Deisenroth Lab (AID 2284039; active = hit-call score of the fitted dose curve at least 0.9, where 1 is the maximum;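 also: cell viability via live-cell protease substrate cleaved to fluorescent probe; cells exposed 24 h to medium preincubated 2 h with alginate-water beads without S9; loss of fluorescence signal means loss of viability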). The method in brief:
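Fluorescent protease-substrate viability readout after 24 h exposure of VM7Luc4E2 cells to conditioned medium. Chemicals (0.002–200 uM) first sat 2 h over alginate-water beads, no S9. Data fitted bidirectionally, loss of signal meaning viability loss.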

“And” between values parts separate entries of the source, which are not always exact repeats. Identical values can stand only once. Results filed as inconclusive are left out. The source holds several records for some structures; these can differ, active in one and inactive in another. The source made the active and inactive calls. The calls were made as follows, unless noted: active = hit-call score of the fitted dose curve at least 0.9, where 1 is the maximum; inactive = score below 0.9.

Outcome and AC50 data for 14 compounds are collected here from PubChem BioAssay (EPA / NIEHS).

Chain of Estrogen receptor (Homo sapiens) (P03372 whole entry, looked up): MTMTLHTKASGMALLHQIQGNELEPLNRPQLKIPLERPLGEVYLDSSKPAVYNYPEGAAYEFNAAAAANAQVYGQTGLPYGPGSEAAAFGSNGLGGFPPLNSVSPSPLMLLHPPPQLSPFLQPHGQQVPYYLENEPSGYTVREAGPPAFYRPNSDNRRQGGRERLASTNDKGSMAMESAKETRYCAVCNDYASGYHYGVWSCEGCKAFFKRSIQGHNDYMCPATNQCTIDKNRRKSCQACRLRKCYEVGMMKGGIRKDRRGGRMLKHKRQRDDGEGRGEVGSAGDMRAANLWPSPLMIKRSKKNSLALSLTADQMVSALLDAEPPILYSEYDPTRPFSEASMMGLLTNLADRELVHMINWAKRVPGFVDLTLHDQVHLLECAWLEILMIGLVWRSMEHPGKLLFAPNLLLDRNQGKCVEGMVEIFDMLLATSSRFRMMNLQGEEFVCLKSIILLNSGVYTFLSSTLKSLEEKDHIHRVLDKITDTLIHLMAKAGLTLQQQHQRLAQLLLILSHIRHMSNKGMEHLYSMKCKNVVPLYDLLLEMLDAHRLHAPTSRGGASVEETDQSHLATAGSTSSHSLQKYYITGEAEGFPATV

As for `CNC(=O)CSP(=S)(OC)OC`, the outcome in experiment [1], in experiment [2], in [3], in experiment [4] and in [5] was inactive. The AC50 (commonly the concentration giving half of the maximal activity seen) in [5] is 79.3 µM (active); in [6], 63.8 µM (active) and 27.9 µM (active); in [7], 77.4 µM (active) and 18.9 µM (active).

Turning to `O=S1OCC2C(CO1)C1(Cl)C(Cl)=C(Cl)C2(Cl)C1(Cl)Cl` (stereo unspecified), the concentration at half-maximal activity (AC50) in experiment [1] was 24.4 µM (active); in [2], 0.0502 µM (active); in [3] it was 19.8 µM (active); in [4], 23.7 µM (active); in experiment [8], 13.8 µM (active); in experiment [6] it was 8.83 µM (active). Moreover, the AC50 in experiment [7] is 8.87 µM (active). In addition, the outcome in experiment [1], in experiment [2], in experiment [3], in [4], in experiment [5] and in [9] was inactive. In addition, the result in experiment [10] was inactive.

For the compound `CNC(=O)/C=C(\C)OP(=O)(OC)OC`, the compound was called inactive in experiment [1], in [2], in [3], in experiment [4], in experiment [8] and in [9].

As to `CC(C)N(C(=O)COc1nnc(C(F)(F)F)s1)c1ccc(F)cc1`, the AC50 was 5 µM (active) in experiment [1]; 20 µM (active) and 10.9 µM (active) in experiment [3]; 15 µM (active) in experiment [4]. In addition, the call in experiment [1], in experiment [2], in experiment [4], in experiment [8], in [5] and in [6] was inactive. In addition, the compound was called inactive in experiment [10] and in [7].

Regarding `N#Cc1c(Cl)c(Cl)c(Cl)c(C#N)c1Cl`, the concentration at half-maximal activity (AC50) in [1] is 7.17 µM (active). The call in [2], in [3] and in experiment [4] was inactive.

`Clc1ccccc1-c1nnc(-c2ccccc2Cl)nn1`: the compound was called inactive in experiment [1], in experiment [2], in experiment [3], in experiment [4], in experiment [8] and in experiment [9]. In addition, in experiment [10], the outcome was inactive.

In the case of `O=S(=O)(O)C(F)(F)C(F)(F)C(F)(F)C(F)(F)C(F)(F)C(F)(F)C(F)(F)C(F)(F)F`, the compound was classed as inactive in experiment [1], in experiment [2], in experiment [3], in [4], in experiment [5] and in experiment [6]. Moreover, the compound was classed as inactive in experiment [7]. Moreover, the half-maximal activity concentration (AC50) in experiment [6] was 77.9 µM (active); in experiment [10], 100 µM (active); in [7], 50 µM (active).

Consider `CCCN(CCOc1c(Cl)cc(Cl)cc1Cl)C(=O)n1ccnc1`, for which the outcome in experiment [1], in experiment [2], in experiment [3] and in [4] was inactive.

Take `CC(C)OC(=O)Nc1cccc(Cl)c1`: the AC50 in experiment [1], in [3] and in experiment [4] was 20 µM (active) in each case. In addition, in experiment [2], the compound was called inactive.

Turning to `ClC1C(Cl)C(Cl)C(Cl)C(Cl)C1Cl` (stereo unspecified), the concentration at half-maximal activity (AC50) was 9.69 µM (active) in [2] and 1.22 µM (active) in experiment [4]. The call in experiment [3], in experiment [5], in experiment [6] and in experiment [7] was inactive.

As for `O=[N+]([O-])/N=C1\NCCN1Cc1ccc(Cl)nc1`, the result in experiment [1], in experiment [2], in [3], in experiment [4], in experiment [5] and in [6] was inactive. Besides, the compound was called inactive in [7].

On to `CCOCN(C(=O)CCl)c1c(C)cccc1CC`, for which the result in experiment [9] was inactive.

As to `COP(=O)(OC)OC=C(Cl)Cl`, the outcome in experiment [8], in [5], in experiment [6], in [9] and in experiment [7] was inactive. Further, the AC50 in experiment [5] was 9.72 µM (active); in [6], 4.26 µM (active); in [7] it was 5.4 µM (active).

`O=C(O)C(F)(F)C(F)(F)C(F)(F)C(F)(F)C(F)(F)C(F)(F)C(F)(F)F`: the call in [5], in experiment [6], in [9], in experiment [10] and in experiment [7] was inactive. The AC50 in experiment [7] is 14.1 µM (active).
